The campaign covered roughly 5,500 compounds. About 2,000 (36%) were called active. Not shown: some 18% with an inconclusive outcome. The list shows a part of the results. Unmarked numbers belong to inactive results. Rule as the data show it: active = normalized growth mostly below about 0.91 (no sharp cut-off); inconclusive = no clear call, values can overlap the other calls; inactive = mostly above about 0.92.
Assay: chemical genetic growth profiling, strain panel (AID 1159580);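 also: tested at 20 µM; growth read once vehicle control cultures reached saturation at 30 °C; 1 = growth at the plate median or of vehicle wells; lower values mean less growth of the strain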
Conditions: S. cerevisiae deletion strains, growth OD

## Cc1c(Cl)cccc1N=C1SCC(=O)N1Cc1ccco1
Locus YAR019C, strain CDC15, active compounds read low
  normalized growth: 0.981
Locus YBL105C, strain PKC1, active compounds read low
  normalized growth: 0.973
Locus YBR135W, strain CKS1, active compounds read low
  normalized growth: 0.972
Locus YBR136W, strain MEC1, active compounds read low
  normalized growth: 0.981
Locus YBR160W, strain CDC28, active compounds read low
  normalized growth: 0.971
Locus YDL017W, strain CDC7, active compounds read low
  normalized growth: 0.974
Locus YDL028C, strain MPS1, active compounds read low
  normalized growth: 0.977
Locus YDL101C, strain DUN1, active compounds read low
  normalized growth: 0.979
Locus YDL108W, strain KIN28, active compounds read low
  normalized growth: 0.972
Locus YDL132W, strain cdc53, active compounds read low
  normalized growth: 0.978
Locus YDL214C, strain PRR2, active compounds read low
  normalized growth: 0.905
Locus YDR052C, strain DBF4, active compounds read low
  normalized growth: 0.986
Locus YDR054C, strain cdc34, active compounds read low
  normalized growth: 0.96
Locus YDR226W, strain ADK1, active compounds read low
  normalized growth: 0.98
Locus YDR477W, strain SNF1, active compounds read low
  normalized growth: 0.918
Locus YER123W, strain YCK3, active compounds read low
  normalized growth: 0.884
Locus YER133W, strain GLC7, active compounds read low
  normalized growth: 0.915
Locus YFL009W, strain cdc4, active compounds read low
  normalized growth: 0.969
Locus YFL029C, strain CAK1, active compounds read low
  normalized growth: 0.971
Locus YFR003C, strain YPI1, active compounds read low
  normalized growth: 0.969
Locus YFR019W, strain FAB1, active compounds read low
  normalized growth: 0.918
Locus YFR028C, strain CDC14, active compounds read low
  normalized growth: 0.964
Locus YGR040W, strain KSS1, active compounds read low
  normalized growth: 0.912
Locus YGR052W, strain FMP48, active compounds read low
  normalized growth: 1
Locus YGR092W, strain DBF2, active compounds read low
  normalized growth: 0.943
Locus YHR030C, strain SLT2, active compounds read low
  normalized growth: 0.758 (active)
Locus YHR079C, strain IRE1, active compounds read low
  normalized growth: 0.888
Locus YHR082C, strain KSP1, active compounds read low
  normalized growth: 0.942
Locus YHR205W, strain SCH9, active compounds read low
  normalized growth: 0.896
Locus YIL147C, strain SLN1, active compounds read low
  normalized growth: 0.975
Locus YJL095W, strain BCK1, active compounds read low
  normalized growth: 0.823
Locus YJL128C, strain PBS2, active compounds read low
  normalized growth: 0.951
Locus YJL157C, strain FAR1, active compounds read low
  normalized growth: 0.936
Locus YJR016C, strain ILV3, active compounds read low
  normalized growth: 0.969
Locus YJR066W, strain TOR1 (second series), active compounds read low
  normalized growth: 0.903
Locus YJR066W, strain TOR1, active compounds read low
  normalized growth: 0.893
Locus YKL048C, strain ELM1, active compounds read low
  normalized growth: 0.975
Locus YKL067W, strain YNK1, active compounds read low
  normalized growth: 0.903
Locus YKL101W, strain HSL1, active compounds read low
  normalized growth: 0.923
Locus YKL193C, strain SDS22, active compounds read low
  normalized growth: 0.966
Locus YKL203C, strain TOR2, active compounds read low
  normalized growth: 0.954
Locus YLR113W, strain HOG1, active compounds read low
  normalized growth: 0.809 (active)
Locus YLR133W, strain CKI1, active compounds read low
  normalized growth: 0.918
Locus YLR403W, strain SFP1, active compounds read low
  normalized growth: 0.918
Locus YML070W, strain DAK1, active compounds read low
  normalized growth: 0.892
Locus YMR001C, strain CDC5, active compounds read low
  normalized growth: 0.973
Locus YMR205C, strain PFK2 (second series), active compounds read low
  normalized growth: 0.919
Locus YMR277W, strain FCP1, active compounds read low
  normalized growth: 0.969
Locus YNL006W, strain LST8, active compounds read low
  normalized growth: 0.974
Locus YNL020C, strain ARK1, active compounds read low
  normalized growth: 0.914
Locus YNL161W, strain CBK1, active compounds read low
  normalized growth: 0.978
Locus YNL183C, strain NPR1, active compounds read low
  normalized growth: 0.849
Locus YNL207W, strain RIO2, active compounds read low
  normalized growth: 0.974
Locus YNL222W, strain SSU72, active compounds read low
  normalized growth: 0.969
Locus YNL307C, strain MCK1 (second series), active compounds read low
  normalized growth: 0.892
Locus YOL078W, strain AVO1, active compounds read low
  normalized growth: 0.978
Locus YOL136C, strain PFK27, active compounds read low
  normalized growth: 0.889
Locus YOR061W, strain CKA2, active compounds read low
  normalized growth: 0.925
Locus YOR119C, strain RIO1, active compounds read low
  normalized growth: 0.998
Locus YOR231W, strain MKK1, active compounds read low
  normalized growth: 0.885
Locus YOR329C, strain SCD5, active compounds read low
  normalized growth: 0.976
Locus YPL031C, strain PHO85, active compounds read low
  normalized growth: 0.897
Locus YPL153C, strain RAD53, active compounds read low
  normalized growth: 0.916
Locus YPL204W, strain HRR25, active compounds read low
  normalized growth: 0.89
Locus YPL209C, strain IPL1, active compounds read low
  normalized growth: 0.976
Locus YPL256C, strain CLN2, active compounds read low
  normalized growth: 0.791 (active)
Locus YPR025C, strain CCL1, active compounds read low
  normalized growth: 0.975
Locus YPR106W, strain ISR1, active compounds read low
  normalized growth: 0.963
Locus YPR111W, strain DBF20, active compounds read low
  normalized growth: 0.954
Strain NNK1, active compounds read low
  normalized growth: 0.951
Strain TSCII, active compounds read low
  normalized growth: 0.976
